Source: PubChem BioAssay
The entries come from a sample that favours hits as a whole.
IL-1B inflam inh – qHTS for Inhibitors of Inflammasome Signaling: IL-1-beta AlphaLISA Primary Screen. THP-1 LPS/ATP IL-1B secretion, AlphaLISA, 16 h; hits give low values. activity change, % at 57.5 µM. 360,000 compounds, 4.7% hits. AID 743279, 2014; in the data active means activity change below about -50%; inconclusive means mostly about -30% to -49%
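THP-1 cells pretreated 1 hr with compounds (up to 57.5 uM final), then stimulated with LPS (250 ng/mL final) plus ATP (1.25 mM final); secreted IL-1B measured by AlphaLISA after 16 hr, decreased signal indicating inhibition.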
HT1080 IDH1KD tx – qHTS for induction of synthetic lethality in tumor cells producing 2HG: qHTS for the HT-1080-IDH1KD cell line. HT-1080 IDH1 knockdown viability, ATP luminescence, 48 h. Potency, µM (titrated, usually from 46.1 µM), without a hit: at the highest dose activity, negative = toxicity, actives largely listed as cytotoxic. 360,000 compounds, 2% hits. AID 686971, 2013;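 further: potency means the concentration at half of the fitted maximal effect; 0% = DMSO wells and -100% = cell-free medium wells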
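After a 2 h attachment period, IDH1KD HT-1080 cells took pin-transferred compound for 48 h at 37 °C; ATP-based luminescence after 10 min room-temperature reagent incubation reported viability.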
HT1080-NT tox – qHTS for induction of synthetic lethality in tumor cells producing 2HG: qHTS for the HT-1080-NT fibrosarcoma cell line | 360,000 compounds, 1.6% hits | Potency, µM (titrated, usually from 46.1 µM), inactives show at the highest dose activity, negative = less viability, most hits filed as cytotoxic | AID 686970, 2013 | HT-1080-NT fibrosarcoma viability, CellTiter-Glo ATP luminescence, 48 h;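 further: NT is the 2HG producing partner of a matched IDH1 knockdown line; potency means the concentration at half of the fitted maximal effect; 0% = DMSO-treated cells and -100% = media-only wells without cells; nearly all actives have a fitted effect of over 55% in size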
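Read-out is CellTiter-Glo luminescence after 10 minutes at room temperature, following 48 hours' compound treatment of HT-1080-NT cells (750 cells/well, RPMI, 5% FBS, 37 degrees C).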
12-LOX inh – Primary qHTS assay for inhibitors of human arachidonate 12S-lipoxygenase (ALOX12): Round 2; Polyunsaturated fatty acid lipoxygenase ALOX12 (Homo sapiens), P18054; purified 12hLO, xylenol orange hydroperoxide absorbance; Potency, µM (highest dose often 108 µM), without a hit: top-dose activity change, negative = inhibition, usual class: inhibitors; 580,000 compounds, 1.1% hits; further: potency means the concentration at half of the fitted maximal effect
Target sequence (P18054 whole entry, looked up): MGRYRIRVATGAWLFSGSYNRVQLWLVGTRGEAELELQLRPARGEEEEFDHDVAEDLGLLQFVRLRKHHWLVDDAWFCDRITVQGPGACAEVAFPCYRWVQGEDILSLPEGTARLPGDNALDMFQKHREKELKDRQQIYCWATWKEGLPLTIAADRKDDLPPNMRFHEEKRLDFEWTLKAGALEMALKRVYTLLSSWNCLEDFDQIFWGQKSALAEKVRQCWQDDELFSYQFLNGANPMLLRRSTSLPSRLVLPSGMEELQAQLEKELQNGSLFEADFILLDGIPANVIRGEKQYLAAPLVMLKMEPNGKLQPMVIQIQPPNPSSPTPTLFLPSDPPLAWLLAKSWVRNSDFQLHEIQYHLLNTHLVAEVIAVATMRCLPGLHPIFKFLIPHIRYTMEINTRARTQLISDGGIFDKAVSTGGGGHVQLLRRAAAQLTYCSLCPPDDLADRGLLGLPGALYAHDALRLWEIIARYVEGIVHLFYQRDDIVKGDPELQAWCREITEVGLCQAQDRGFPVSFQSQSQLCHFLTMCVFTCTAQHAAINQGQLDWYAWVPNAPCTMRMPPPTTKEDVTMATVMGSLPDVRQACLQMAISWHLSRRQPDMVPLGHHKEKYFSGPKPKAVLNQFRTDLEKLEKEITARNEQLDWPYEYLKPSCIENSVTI
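Hydroperoxide product was detected by ferrous iron/xylenol orange as the 573 to 405 nm absorbance ratio. Arachidonic acid at 40 uM (final) was turned over for 30 min at room temperature by 150 nM human 12hLO, pH 7.0 Hepes buffer, after 15 min compound preincubation.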
DT40 TDP1 CPT – qHTS for Inhibitors of human tyrosyl-DNA phosphodiesterase 1 (TDP1): qHTS in cells in presence of CPT | chicken DT40 Tdp1-/-;hTDP1 cells + 20 nM CPT, ATP luminescence, 48 h | Potency, µM (highest dose often 46.2 µM), for the others: top-dose activity change, negative = growth inhibition, usual class: inhibitors | 420,000 compounds, 12% hits | AID 686979, 2013; further: potency means the concentration at half of the fitted maximal effect; nearly all actives have a fitted effect of over 55% in size
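Chicken DT40 Tdp1-/- cells complemented with human TDP1, 400 cells/well, exposed to compounds plus 20 nM camptothecin for at least 48 h at 37 C; viability read as ATP content by CellTiter-Glo luminescence.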
TDP1 cell noCPT – qHTS for Inhibitors of human tyrosyl-DNA phosphodiesterase 1 (TDP1): qHTS in cells in absence of CPT; 420,000 compounds, 15% hits; AID 686978, 2013; Potency, µM (doses to about 46.2 µM), for the others: at the highest dose activity change, negative = growth inhibition, usual class: inhibitors; DT40 Tdp1-/- hTDP1 cells, no CPT, ATP luminescence, 48 h; further: potency means the concentration at half of the fitted maximal effect; nearly all actives have a fitted effect of over 55% in size
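Growth of hTDP1-complemented DT40 Tdp1-knockout cells is measured by ATP luminescence after at least 48 hr compound exposure at 37 °C, with DMSO substituting for the 20 nM CPT used in the parallel screen.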
* = called active by the depositor; ? = inconclusive; · = not tested or not shown; [ ] = another dose, or the depositor's remark. Unless noted, the call rests on the fitted dose curve; in most records, active means well fitted curve in the direction sought with a large enough effect; inconclusive means small, poorly fitted or top-dose-only effect, or another doubt; inactive means no such curve, though single readings can be large; an effect the other way counts as inactive or inconclusive. Unless noted, on the % scale 0 is the no-effect control and ±100 the full control effect.

SMILES	IL-1B inflam inh	HT1080 IDH1KD tx	HT1080-NT tox	12-LOX inh	DT40 TDP1 CPT	TDP1 cell noCPT
CCCN(C)CCCOc1cc2nc(N3CCCN(C)CC3)nc(NC3CCN(C)CC3)c2cc1OC	·	·	·	·	8.9µM*	13µM*
Nc1cccc2nc3ccccc3cc12	23	13µM*	18µM*	·	6.5µM*	?
Cc1ccc(C)c2sc(NC(=O)c3ccc(S(=O)(=O)N4CCC(C)CC4)cc3)nc12	·	·	·	-16%	?	16µM*
COc1ccc(-c2coc3c(C(=O)Nc4cccc(NS(C)(=O)=O)c4)cccc23)c(C)c1	-15	?	?	-2%	?	21µM*
O=C(CCn1nc(-c2ccccc2)c2ccccc2c1=O)N1CCCC1	·	·	·	-4%	·	·
Cn1cc(-c2cc3n(n2)CCC(=O)N3CCCC(=O)NCc2ccc(Cl)cc2)c2ccccc21	·	·	·	-23%	?	?
COCCN(C(=O)COC(=O)/C=C/c1ccc(Cl)c(Cl)c1)c1c(N)n(Cc2ccccc2)c(=O)[nH]c1=O	-7	-2%	0%	?	16µM*	18µM*
COc1cc(C(=O)N2CCCN(c3nc4cc(C)ccc4cc3C#N)CC2)cc(OC)c1OC	36	0%	-8%	-17%	21µM*	?
O=C(Nc1ccc(F)cc1)c1ccc(S(=O)(=O)C2CCS(=O)(=O)C2)cc1 (centres undefined)	·	·	·	-7%	·	·
CCOc1ccc(S(=O)(=O)N(CC(=O)NC2CCCCC2C)Cc2ccco2)cc1 (centres undefined)	?	-5%	1%	-12%	15µM*	26µM*
COc1cc(CN2C[C@@H](CO)O[C@@H](n3cnc4c(NCc5ccc(F)cc5)ncnc43)C2)cc(OC)c1OC	-69*	2%	7%	-21%	16µM*	?
CCCCc1nn2c(=O)cc(CSCC(=O)Nc3ccccc3C)nc2s1	·	·	·	10%	·	·
Cc1ccc(O/C=C2/Nn3c(nnc3-c3cc(-c4ccccc4)n[nH]3)S2)cc1	·	·	·	·	7.1µM*	16µM*
O=C(CC(c1ccc(OCc2ccccc2)cc1)S(=O)(=O)c1ccccc1)c1ccc(F)cc1 (centres undefined)	·	·	·	16%	·	·
CC1=NN(C(=O)c2ccc(Cn3nc(C)c([N+](=O)[O-])c3C)cc2)C(O)(C(F)(F)F)C1 (centres undefined)	6	1.8µM*	4.5µM*	12%	?	-20%
Cc1cccc2c1-c1sc(C(=O)NCCCN3CCC(C)CC3)cc1CO2	?	?	?	-28%	?	?
CCC(CC)C1C(C#N)=C(N)Oc2n[nH]c(-c3ccccc3)c21 (centres undefined)	-30	-20%[9.24 µM]	?	8%	?	26µM*
CCCN(CCC)C(=O)CC(c1ccccc1)c1cc(C)ccc1O (centres undefined)	-57*	?	?	3%	?	?
CC(=O)Nc1cc(-c2cccc(F)c2)cn2c(-c3ccc(F)c(Cl)c3)cnc12	-2	?	?	-23%	?	?
Nc1ccc(N2CCCCC2)cc1N1CCCCC1	?	-18%[9.24 µM]	?	254%	?	?
COc1cc(OC)cc(C(=O)NC(C(=O)N2CCc3ccccc3C2)C(C)C)c1 (centres undefined)	31	?	?	-2%	21µM*	?
COc1ccc(C(=O)Oc2ccc(C(C)C)cc2)cc1I	·	·	·	8%	·	·
Cc1ccc(-c2csc3nc(C)n(-n4c(C)ccc4C)c(=O)c23)o1	1	0%	3%	2%	21µM*	21µM*
NC(=O)C1CN(CC(=O)Nc2ccccc2Cl)c2ccccc2O1 (centres undefined)	·	·	·	9%	·	·
O=C(NCc1nnc2ccc(-c3ccccc3)nn12)c1ccco1	·	·	·	32%	·	·
SMILES	IL-1B inflam inh	HT1080 IDH1KD tx	HT1080-NT tox	12-LOX inh	DT40 TDP1 CPT	TDP1 cell noCPT
C[C@@]12C(=O)NCC(=O)N1[C@@H]1c3cc(Br)ccc3OC[C@@H]1[C@@H]2c1ccccc1	0	-7%	-21%	-7%	10%	-23%
NC(c1ccccc1)c1nnc2n1CCN(C(=O)N1CCCC1)C2 (centres undefined)	·	·	·	7.9µM*	·	·
COC(=O)c1[nH]c2c(c1C)C(=O)CC(c1ccc(OC)c(OC)c1)C2 (centres undefined)	19	7%	3%	·	?	-26%
CCc1ccc(-n2cc(C(=O)N3CCC(NC(=O)OC(C)(C)C)CC3)nn2)cc1	·	·	·	25%	·	·
CCOc1ccc(N2C(=O)C(Cl)=C(Nc3ccccc3O)C2=O)cc1	-9	-27%	-18%	?	21µM*	13µM*
Cc1ccc(NC(=Nc2ccc(Br)cc2)N2CCOCC2)cc1C	-66*	?	?	-9%	?	21µM*
CC(C)Oc1nnc(SCC(=O)Nc2ccccc2Cl)s1	·	·	·	-33%	·	·
C/C(=N\NC(=O)c1ccncc1)c1ccc(N2CCOCC2)cc1	-9	3%	-4%	-4%	-19%	-6%
COc1ccc(C(=O)N2CCc3ccc(C(=O)NCc4ccccn4)cc32)cc1	·	·	·	75%	·	·
COc1cccc2c3c(c(C)nc12)CCN3c1ccccc1	-93*	?	?	-10%	?	15µM*
O=C(OC[C@H]1O[C@@H](OC(=O)c2cc(O)c(O)c(OC(=O)c3cc(O)c(O)c(O)c3)c2)[C@H](OC(=O)c2cc(O)c(O)c(OC(=O)c3cc(O)c(O)c(O)c3)c2)[C@@H](OC(=O)c2cc(O)c(O)c(OC(=O)c3cc(O)c(O)c(O)c3)c2)[C@@H]1OC(=O)c1cc(O)c(O)c(OC(=O)c2cc(O)c(O)c(O)c2)c1)c1cc(O)c(O)c(OC(=O)c2cc(O)c(O)c(O)c2)c1	·	?	11µM*	·	4.2µM*	4.6µM*
Cc1ccc(C)c(-n2nnnc2SCC(=O)c2ccc(Cl)s2)c1	·	·	·	21%	·	·
CSc1cccc(NC(=S)N2CCCN(Cc3ccc(F)cc3)C2)c1	-52*	?	-14%	?	?	?
COc1ccc(/C=C2\Cc3ccccc3C2=O)cc1OC	-1	5%	3%	-2%	-19%	?
CCN(CCO)c1ncnc2onc(-c3ccc(F)cc3)c12	8	0%	-1%	9%	-26%	-22%
